Experimental data published in PubChem BioAssay (Tox21).
Where “and” joins values, the source holds several entries; their conditions need not be identical. Equal values may be shown once. Results filed as inconclusive are left out. Where a call stands in place of a potency, no number is given. A structure can be active in one record and inactive in another. Calls of active or inactive are those of the source. Calls come from the whole dose curve; as a rule, active = well fitted inhibition curve with a large enough effect in the repeat runs; inconclusive = weak or mixed curves; inactive = no such curve, though single readings can be large or run the other way.

Target: Cytochrome P450 2D6 (Homo sapiens) (UniProt P10635)
Assay: Cytochrome P450 Family 2 Subfamily D Member 6 (CYP2D6) small molecule antagonists: luciferase reporter qHTS assay (AID 1671196); note: nearly all actives have a fitted effect of over 50% in size
Conditions: P450-Glo CYP2D6 enzyme assay, luciferin luminescence, 1 h; series mostly up to 115 µM
How it was run: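 Each well received CYP2D6 with its proluciferin substrate and chemical, sat 10 min, then got NADPH regeneration solution for 1 h at room temperature. Luminescence in RLU served as the activity measure.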
Potency is the fitted concentration of half-maximal effect.

Cytochrome P450 2D6 (Homo sapiens), sequence (P10635 whole entry, looked up): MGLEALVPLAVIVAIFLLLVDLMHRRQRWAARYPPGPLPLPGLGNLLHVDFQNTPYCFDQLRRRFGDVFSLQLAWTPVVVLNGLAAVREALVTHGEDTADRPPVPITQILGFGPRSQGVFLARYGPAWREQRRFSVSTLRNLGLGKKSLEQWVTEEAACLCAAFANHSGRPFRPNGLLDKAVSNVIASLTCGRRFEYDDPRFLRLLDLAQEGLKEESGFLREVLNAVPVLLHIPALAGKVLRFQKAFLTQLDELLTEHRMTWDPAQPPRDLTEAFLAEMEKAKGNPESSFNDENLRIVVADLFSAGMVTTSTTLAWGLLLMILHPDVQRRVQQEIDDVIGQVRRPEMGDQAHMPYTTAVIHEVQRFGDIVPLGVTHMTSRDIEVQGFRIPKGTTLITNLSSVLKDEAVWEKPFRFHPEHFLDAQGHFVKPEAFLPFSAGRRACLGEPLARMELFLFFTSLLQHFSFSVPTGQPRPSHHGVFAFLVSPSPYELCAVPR

| Compound | Potency |
| --- | --- |
| Cc1cc(Cl)ccc1OCC(=O)O | inactive |
| CCCC[n+]1ccc(C)cc1 | inactive and 449 nM (active) |
| C[C@]12CCC(=O)C=C1CC[C@@H]1[C@@H]2CC[C@]2(C)C(=O)CC[C@@H]12 | inactive |
| Cc1cc(Cl)ccc1N | 23 µM (active) and inactive and 22.4 µM (active) |
| O=C(O)COc1ccc(Cl)cc1Cl | inactive and 35.6 µM (active) |
| CN(C)[C@@H]1C(=O)C(C(N)=O)=C(O)[C@@]2(O)C(=O)C3=C(O)c4c(O)cccc4[C@@](C)(O)[C@H]3[C@H](O)[C@@H]12 | inactive |
| Nc1ccccc1 | inactive and 64.5 µM (active) |
| CCCCCCCCn1cc[n+](C)c1 | 5.68 µM (active) [middle of 4 runs] |
| CCCC[N+]1(C)CCCC1 | inactive |
| COc1ccccc1N | 17.8 µM (active) and 35.7 µM (active) and 12.6 µM (active) |
| CCCC[n+]1ccccc1 | inactive |
| C1CCC(NC2CCCCC2)CC1 | 1.47 µM (active) and 252 nM (active) and 246 nM (active) |
| CCCC[n+]1ccccc1C | inactive |
| CCC[N+]1(C)CCCC1 | inactive |
| O=C(O)CC(O)(CC(=O)O)C(=O)O | inactive |
| CCCCn1cc[n+](C)c1C | inactive |
| CCCC[n+]1cccc(C)c1 | inactive |

Target: Cytochrome P450 2C19 (Homo sapiens) (UniProt P33261)
Assay: Cytochrome P450 Family 2 Subfamily C Member 19 (CYP2C19) small molecule antagonists: luciferase reporter qHTS assay (AID 1671197); note: nearly all actives have a fitted effect of over 65% in size
Conditions: P450-Glo CYP2C19 enzyme, luciferin luminescence, 1 h; series mostly up to 115 µM
How it was run: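 Inhibition of CYP2C19 was scored from loss of luminescence in a P450-Glo proluciferin substrate assay, NADPH-started and run 1 h at 37C, with ketoconazole as positive control.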

Cytochrome P450 2C19 (Homo sapiens), sequence (P33261 whole entry, looked up): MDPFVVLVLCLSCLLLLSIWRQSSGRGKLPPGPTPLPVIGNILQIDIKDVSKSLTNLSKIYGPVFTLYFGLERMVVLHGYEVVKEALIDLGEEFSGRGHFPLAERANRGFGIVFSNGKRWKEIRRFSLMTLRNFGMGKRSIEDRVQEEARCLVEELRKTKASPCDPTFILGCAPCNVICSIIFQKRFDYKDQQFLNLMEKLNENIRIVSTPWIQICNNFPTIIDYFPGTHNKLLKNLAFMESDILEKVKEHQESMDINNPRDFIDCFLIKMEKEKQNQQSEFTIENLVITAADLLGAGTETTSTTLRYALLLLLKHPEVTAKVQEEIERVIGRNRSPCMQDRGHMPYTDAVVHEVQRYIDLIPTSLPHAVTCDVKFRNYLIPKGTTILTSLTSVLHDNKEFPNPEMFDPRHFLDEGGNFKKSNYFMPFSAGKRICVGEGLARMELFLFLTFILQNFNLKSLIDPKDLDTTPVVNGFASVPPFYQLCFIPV

| Compound | Potency |
| --- | --- |
| Cc1cc(Cl)ccc1OCC(=O)O | inactive and 39.9 µM (active) |
| CCCC[n+]1ccc(C)cc1 | inactive |
| C[C@]12CCC(=O)C=C1CC[C@@H]1[C@@H]2CC[C@]2(C)C(=O)CC[C@@H]12 | 8.79 µM (active) and 39.9 µM (active) and 30.9 µM (active) |
| Cc1cc(Cl)ccc1N | 20.5 µM (active) and 31 µM (active) and 22.4 µM (active) |
| O=C(O)COc1ccc(Cl)cc1Cl | 70.7 µM (active) and inactive |
| COc1ccc(N)cc1 | 39.9 µM (active) [middle of 4 runs] |
| CN(C)[C@@H]1C(=O)C(C(N)=O)=C(O)[C@@]2(O)C(=O)C3=C(O)c4c(O)cccc4[C@@](C)(O)[C@H]3[C@H](O)[C@@H]12 | inactive |
| Nc1ccccc1 | 30.9 µM (active) and 36.3 µM (active) and inactive |
| CCCCCCCCn1cc[n+](C)c1 | 39.9 µM (active) and inactive |
| CCCCCCn1cc[n+](C)c1 | inactive and 23.4 µM (active) |
| CCCC[N+]1(C)CCCC1 | inactive and 40.2 µM (active) |
| CCCC[n+]1ccccc1 | inactive |
| CCCC[n+]1ccccc1C | inactive |
| CCC[N+]1(C)CCCC1 | inactive |
| CCCCn1cc[n+](C)c1C | inactive |
| CCCCCC[n+]1ccccc1 | inactive |
| CCCC[n+]1cccc(C)c1 | inactive |
| CCCCCCCCCCn1cc[n+](C)c1 | 40.3 µM (active) and 3.26 µM (active) and inactive |
